# This is a sample that favours compounds with a hit; in the whole collection about 2.1% have one here.
# PfM18AAP inh-1: PfM18AAP inhibitors, malaria aminopeptidase, primary screen, biochemical, QFRET, recombinant enzyme | M18 aspartyl aminopeptidase (Plasmodium falciparum 3D7) | H-Glu-NHMec fluorogenic cleavage | inhibition, % at 7.35 µM | 290,000 tested, 1.2% active;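 active = inhibition above the campaign mean inhibition over all tested compounds plus 3 SD, cut at about 28% in these data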;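 also: 0% = plate median of test compound wells and 100% = 2 mM ZnCl2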
# Calb FLC: C. albicans growth inhibition with fluconazole, primary screen, CaCi-2 strain, Alamar Blue fluorescence. C. albicans CaCi-2 (fluconazole-resistant clinical isolate) + fluconazole, 48 h. growth inhibition, % (concentration not given with the values). 300,000 tested, 0.57% active. AID 1979, 2009;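 active = growth inhibition above about 58% in most replicates, limit read from the data, passing the limit was not always enough; inconclusive = exactly half the replicates above a set limit; inactive = most replicates below a set limit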;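 also: all wells also contain fluconazole at 8 µg/ml as a sub-toxic cotreatment; 0% = median of DMSO wells and 100% = median of geldanamycin control wells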
# CTSL1 counter-1: Fasciola hepatica cathepsin L1 inhibitors, primary screen, counter-screen for PFM18AAP inhibitor project, biochemical, QFRET, fluorogenic peptide substrate; recombinant F. hepatica cathepsin L1, Z-Leu-Arg-MCA fluorescence; inhibition, % at 5.96 µM; 300,000 tested, 0.49% active; AID 1906, 2009;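 active = inhibition above the mean of all tested compounds plus 3 SD, set per screening campaign, cut at about 17% in these data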;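 also: 0% = plate median of test compound wells and 100% = 1 µM Z-Phe-Ala-diazomethylketone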
# Rin1-Abl PPI inh: inhibitors of Rin1-Abl protein binding, primary screen, biochemical, TR-FRET; AID 588664, 2011; 360,000 tested, 0.4% active; inhibition, % at 7.35 µM; in the data active = inhibition above about 5%, passing the limit was not always enough
# Target sequence (P00519 whole entry, looked up): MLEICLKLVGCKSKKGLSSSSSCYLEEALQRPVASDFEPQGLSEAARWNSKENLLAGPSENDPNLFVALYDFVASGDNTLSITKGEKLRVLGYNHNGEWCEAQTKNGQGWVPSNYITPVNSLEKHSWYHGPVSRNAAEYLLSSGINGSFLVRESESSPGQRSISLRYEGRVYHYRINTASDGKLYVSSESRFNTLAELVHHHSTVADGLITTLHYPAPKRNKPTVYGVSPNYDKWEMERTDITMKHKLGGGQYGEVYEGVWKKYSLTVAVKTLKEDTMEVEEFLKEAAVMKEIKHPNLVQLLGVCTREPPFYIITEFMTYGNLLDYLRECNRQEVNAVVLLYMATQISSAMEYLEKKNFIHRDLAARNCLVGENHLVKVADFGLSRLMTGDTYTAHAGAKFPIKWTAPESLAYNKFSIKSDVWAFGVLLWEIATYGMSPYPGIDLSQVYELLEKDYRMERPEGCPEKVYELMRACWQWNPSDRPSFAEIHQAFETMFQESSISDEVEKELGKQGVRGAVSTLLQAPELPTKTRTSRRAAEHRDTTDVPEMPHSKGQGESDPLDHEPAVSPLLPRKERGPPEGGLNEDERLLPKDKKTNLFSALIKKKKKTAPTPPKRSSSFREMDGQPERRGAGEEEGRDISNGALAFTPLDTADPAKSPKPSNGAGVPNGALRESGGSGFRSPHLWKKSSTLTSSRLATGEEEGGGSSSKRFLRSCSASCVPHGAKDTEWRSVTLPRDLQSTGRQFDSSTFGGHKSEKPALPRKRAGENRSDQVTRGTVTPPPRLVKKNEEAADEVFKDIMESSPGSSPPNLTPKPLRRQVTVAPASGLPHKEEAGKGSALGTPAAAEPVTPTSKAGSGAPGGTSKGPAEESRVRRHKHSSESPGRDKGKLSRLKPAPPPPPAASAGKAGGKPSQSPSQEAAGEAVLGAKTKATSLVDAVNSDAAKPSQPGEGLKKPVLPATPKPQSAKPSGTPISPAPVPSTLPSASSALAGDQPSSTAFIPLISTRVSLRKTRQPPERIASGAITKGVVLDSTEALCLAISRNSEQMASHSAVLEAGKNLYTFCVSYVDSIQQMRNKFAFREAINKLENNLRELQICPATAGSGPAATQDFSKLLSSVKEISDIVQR
# Target sequence (Q13671 whole entry, looked up): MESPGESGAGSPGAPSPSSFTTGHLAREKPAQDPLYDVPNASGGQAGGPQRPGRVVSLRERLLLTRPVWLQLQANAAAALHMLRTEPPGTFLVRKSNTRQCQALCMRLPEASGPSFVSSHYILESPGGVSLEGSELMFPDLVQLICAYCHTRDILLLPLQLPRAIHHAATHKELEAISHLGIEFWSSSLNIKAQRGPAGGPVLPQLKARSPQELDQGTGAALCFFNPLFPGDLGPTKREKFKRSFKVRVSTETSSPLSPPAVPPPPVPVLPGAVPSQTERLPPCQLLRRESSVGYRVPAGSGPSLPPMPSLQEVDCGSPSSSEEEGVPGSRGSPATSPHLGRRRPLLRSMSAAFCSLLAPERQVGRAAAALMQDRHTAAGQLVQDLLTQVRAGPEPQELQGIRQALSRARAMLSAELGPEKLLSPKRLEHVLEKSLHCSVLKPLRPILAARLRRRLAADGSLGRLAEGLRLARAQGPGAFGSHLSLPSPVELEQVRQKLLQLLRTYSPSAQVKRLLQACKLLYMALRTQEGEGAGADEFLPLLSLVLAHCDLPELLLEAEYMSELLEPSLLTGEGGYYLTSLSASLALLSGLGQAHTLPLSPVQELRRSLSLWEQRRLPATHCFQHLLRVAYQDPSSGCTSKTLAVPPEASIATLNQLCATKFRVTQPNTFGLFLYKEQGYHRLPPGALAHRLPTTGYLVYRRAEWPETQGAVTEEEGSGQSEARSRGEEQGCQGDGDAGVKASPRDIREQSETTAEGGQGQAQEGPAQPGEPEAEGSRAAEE
# PfM18AAP inh-2: PfM18AAP inhibitors, malaria aminopeptidase, confirmation, biochemical, QFRET, recombinant enzyme, triplicate; shares compounds with PfM18AAP inh-1; H-Glu-NHMec fluorogenic cleavage; inhibition, % at 7.35 µM; 2,400 tested, 28% active; AID 2170, 2009;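 active = mean inhibition over replicate wells above the hit cutoff set for the earlier primary screen, cut at about 29% in these data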;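 also: 0% = median of test compound wells and 100% = 2 mM ZnCl2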
# CTSL1 counter-2: cathepsin L1 inhibitors, retest, confirmation, counter-screen for PFM18AAP inhibitor project, biochemical, QFRET, triplicate; AID 2178, 2009; purified cathepsin L1, Z-Leu-Arg-MCA fluorescence; inhibition, % at 5.96 µM; shares compounds with PfM18AAP inh-1; 2,400 tested, under 10 active;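 active = average inhibition across replicates above the hit cutoff set in the earlier primary screen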;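 also: 0% = median of test compound wells and 100% = Z-Phe-Ala-diazomethylketone 1 µM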
# An asterisk follows results filed as active; u = inconclusive; x = no result given.
SMILES,PfM18AAP inh-1,Calb FLC,CTSL1 counter-1,Rin1-Abl PPI inh,PfM18AAP inh-2,CTSL1 counter-2
COC(=O)C(C)Sc1n[nH]c(=S)s1 (centres undefined),36.8*,-7.4,-0.3,-3.5,-23.8,-1.1
Cc1c(O)ccc2c(CN3CCN(Cc4ccccc4)CC3)cc(=O)oc12,-0.7,5.4,-9.1,0.3,x,x
Cc1cc2nc3ccc(=[N+](C)C)cc-3sc2cc1N,36.2*,26.0,x,-42.5,-18.3,10.2
CN1C(=O)CS(=O)c2ccc(C(=O)NC3CC3)cc21 (centres undefined),44.0*,-4.0,0.9,-3.1,-13.3,2.2
O=C1/C(=C/c2ccc(Cl)cc2)SC(=S)N1CCC(=O)N1CCCCC1CCO (centres undefined),2.0,-2.4,4.3,-1.2,x,x
O=c1[nH]c(=S)[nH]nc1Cc1ccccc1,38.0*,2.1,5.3,-2.1,-29.8,-7.1
CC(=O)c1sc2nsc(SCCN3CCCCC3)c2c1N,33.2*,-5.4,-0.6,-4.2,-40.8,-5.4
Nc1ncnc2c1ncn2[C@@H]1O[C@H](C(=O)Nc2ccc(C(=O)N3CCCCC3)cc2)[C@@H](O)[C@H]1O,x,x,x,0.8,x,x
Cc1cc(N(C)N)nc(NC(=O)NS(=O)(=O)c2ccccc2Cl)n1,56.9*,-1.7,-3.4,0.7,49.8*,0.1
COc1ccc(O)c(C(=O)C2c3ccccc3C(=O)N2c2ccc(C)cc2)c1 (centres undefined),40.1*,2.4,-3.2,4.5,26.0,4.0
Oc1c(C(c2ccccc2)N2CCCCC2)sc2ncnn12 (centres undefined),57.0*,-3.8,-0.2,2.4,-25.7,-4.5
CCc1ccc(CNC(=O)C2CC(=O)N(C3CCCC3)C2)cc1 (centres undefined),0.9,-2.1,16.3,2.4,x,x
COc1ccc(S(=O)(=O)Oc2ccccc2C(=S)N2CCOCC2)cc1,44.8*,2.1,2.6,-1.9,-13.0,4.2
O=C(CCCC(=O)N/N=C\c1ccccn1)N/N=C\c1ccccn1,5.5,-7.3,-2.6,-0.6,x,x
COc1ccc(-c2cc(=O)oc3cc(OC(C)C(=O)O)ccc23)cc1 (centres undefined),-9.6,21.6,3.2,-7.0,x,x
O=C(Cn1cnc([N+](=O)[O-])n1)c1ccc(O)c(O)c1,38.1*,-12.9,-3.2,-0.5,13.6,-0.3
CCn1c(Cc2ccccc2)nnc1SCC(=O)N1CCCC1=O,10.7,-0.3,-1.5,-3.7,x,x
O=C(/C=C/c1ccccc1)NC(=S)NNC(=O)Cc1cccs1,12.6,-9.5,1.2,-1.0,x,x
CN(C)c1ccc(/C=C(/NC(=O)c2ccccc2Cl)C(=O)NCCN2CCOCC2)cc1,2.8,x,4.5,-3.0,x,x
CCN(CCCNC(=O)C1CCC(=O)N1C1CCCC1)c1cccc(C)c1 (centres undefined),53.9*,25.2,-2.8,-1.1,-24.4,6.0
CCN(C[C@H]1N[C@@](CC)(C(=O)OC)[C@H]2C(=O)N(Cc3ccccc3)C(=O)[C@@H]12)S(=O)(=O)c1ccc(OC(F)(F)F)cc1,x,x,x,1.6,x,x
FC(F)(F)c1cc(-c2ccc3c(c2)OCO3)nc(NCc2ccco2)n1,37.3*,u,2.2,-2.6,-30.0,1.3
O=C(NCc1ccccn1)c1n[nH]c2ccccc12,37.0*,0.3,5.0,-1.3,-8.2,-2.9
O=C(Nc1c(-c2ccc3c(c2)OCO3)[nH][nH]c1=O)c1cccc(C(F)(F)F)c1,x,x,x,3.2,x,x
Nc1c(C(=O)c2ccccc2)sc2nsc(SCCN3CCCC3)c12,35.1*,-21.1,3.2,-11.2,-30.2,-4.2
SMILES,PfM18AAP inh-1,Calb FLC,CTSL1 counter-1,Rin1-Abl PPI inh,PfM18AAP inh-2,CTSL1 counter-2
Cc1cc(C)c2nc(-c3ccccn3)cc(C(=O)Nn3cnnc3)c2c1,44.1*,0.2,-0.5,0.7,29.4*,-4.4
Cc1ccccc1C(=O)Nn1cnnc1,33.0*,-1.6,-0.9,0.5,23.6,-4.1
CCOC(=O)N1CCN(CC(O)COc2ccc(C)c(C)c2)CC1 (centres undefined),-5.3,1.4,-4.2,0.7,x,x
NC(=O)CN1C(=O)C(O)(CC(=O)/C=C\C=C\c2ccccc2)c2ccccc21 (centres undefined),-0.7,4.0,2.9,-4.7,x,x
C=CCc1c(C)[nH]c2c(OC)cccc2c1=S,38.5*,-2.1,0.4,-3.2,12.6,0.7
CC(C(=O)Nc1ncn[nH]1)N1C(=O)c2ccccc2C1=O (centres undefined),50.6*,-4.8,-5.7,0.7,51.5*,-5.0
COc1cc(C(=S)N2CCCCC2)ccc1OCC(=O)Nc1ccccc1Cl,3.0,29.5,0.8,3.8,x,x
CN1CCN(C(c2ccc(F)cc2)c2ccc3cccnc3c2O)CC1 (centres undefined),x,x,x,-2.0,x,x
